In PubChem BioAssay (EPA / NIEHS) one finds outcome data, which are given here for 24 compounds.

Results filed as inconclusive are left out. The source made the active and inactive calls. How the source made its calls: active means hit-call score of the fitted dose curve at least 0.9, where 1 is the maximum; inconclusive means response in the unintended direction; inactive means score below 0.9.

Chain of Androgen receptor (Homo sapiens) (P10275 whole entry, looked up, the tested form may be a part): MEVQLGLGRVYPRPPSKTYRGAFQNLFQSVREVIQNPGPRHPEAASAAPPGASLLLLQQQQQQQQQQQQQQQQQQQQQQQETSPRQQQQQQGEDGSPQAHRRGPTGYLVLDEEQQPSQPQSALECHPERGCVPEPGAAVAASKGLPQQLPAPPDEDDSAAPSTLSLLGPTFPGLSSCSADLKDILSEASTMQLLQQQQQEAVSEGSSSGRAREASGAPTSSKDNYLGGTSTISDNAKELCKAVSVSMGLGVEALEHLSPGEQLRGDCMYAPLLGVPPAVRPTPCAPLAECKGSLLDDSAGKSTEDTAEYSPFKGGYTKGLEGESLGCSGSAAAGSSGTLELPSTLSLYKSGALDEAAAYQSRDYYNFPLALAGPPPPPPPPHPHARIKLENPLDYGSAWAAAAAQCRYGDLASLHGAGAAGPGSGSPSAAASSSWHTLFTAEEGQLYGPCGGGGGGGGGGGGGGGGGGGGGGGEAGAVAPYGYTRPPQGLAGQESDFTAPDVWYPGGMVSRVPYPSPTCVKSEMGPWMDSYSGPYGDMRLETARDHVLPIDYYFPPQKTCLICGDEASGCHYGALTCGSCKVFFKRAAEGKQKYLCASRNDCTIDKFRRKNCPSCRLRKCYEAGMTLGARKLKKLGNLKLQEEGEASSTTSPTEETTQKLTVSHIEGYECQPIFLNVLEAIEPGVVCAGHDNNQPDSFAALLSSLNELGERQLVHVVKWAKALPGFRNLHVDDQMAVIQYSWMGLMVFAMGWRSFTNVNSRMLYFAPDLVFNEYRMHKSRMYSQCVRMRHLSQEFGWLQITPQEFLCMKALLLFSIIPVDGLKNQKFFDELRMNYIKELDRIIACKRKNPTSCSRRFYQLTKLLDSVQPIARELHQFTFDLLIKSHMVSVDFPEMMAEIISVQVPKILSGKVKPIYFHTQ

The first assay concerns the target Androgen receptor (Homo sapiens) (UniProt P10275). In words: ATG_AR_TRANS: Attagene TRANS-FACTORIAL HepG2 Assay for human Androgen Receptor (AR) (AID 2282973). The note with it: HepG2 Attagene TRANS-FACTORIAL AR reporter transcription. Summed up: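 HepG2 cells transiently transfected with AR-Gal4 chimera and GAL4-UAS reporter units; chemical exposure 24 h. Reporter mRNA quantified by RT-PCR with fluorescent labelling and capillary electrophoresis; gain-of-signal fitted against DMSO.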
For the compound `CC(C)N(C(=O)CCl)c1ccccc1`, the result was inactive. On the same count and under the same terms, in the case of `BrCC(Br)c1ccccc1` (stereo unspecified) it was “inactive”; in that of `O=C1C=CC(=O)c2ccccc21`, “inactive”; in that of `C=CC(Cl)CCl` (stereo unspecified), “inactive”. As to `O=C(O)COc1cc(Cl)c(Cl)cc1Cl`, the outcome was inactive. `CCC(C)(C#N)N=NC(C)(C#N)CC` (stereo unspecified): the compound was classed as inactive.

System in a further assay: not listed separately
In words: ATG_M_19_TRANS: Attagene TRANS-FACTORIAL HepG2 Assay for M19 Transcription Factor (Internal Marker) (AID 2282974). The note with it: HepG2 Attagene TRANS-FACTORIAL M19 internal marker reporter. Put shortly: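 HepG2 transiently transfected with GAL4-UAS multiplex reporter constructs, exposed 24 h; reporter RNA quantified by RT-PCR, 6-FAM labeling, HpaI digestion and capillary electrophoresis; internal background marker fitted upward versus DMSO.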
As to `Cc1cc(C)cc(C)c1`, the compound was called inactive. On the same count and under the same terms, in the case of `CCCCOC(=O)COC(=O)c1ccccc1C(=O)OCCCC` it was “inactive”; in that of `CC(C)[N+](=O)[O-]`, “inactive”; in that of `Cc1cc(SCc2sc(-c3ccc(C(F)(F)F)c(F)c3)nc2C)ccc1OCC(=O)O`, “inactive”. Turning to `O=C(CBr)c1ccc(O)cc1`, the outcome was inactive. For the compound `O=C(O)CC(O)(CC(=O)O)C(=O)O`, the outcome was inactive. On to `ClCc1ccccc1Cl`, for which the outcome was inactive. As for `CCCCCCCCBr`, the outcome was inactive. On to `N#Cc1ccc(Cl)cc1`, for which the call was inactive.

For `NNCCO`, the outcome was inactive.

`O=[N+]([O-])c1ccc(Cl)c([N+](=O)[O-])c1`: the compound was called inactive. Turning to `O=C(O)COc1cc(Cl)c(Cl)cc1Cl`, the outcome was inactive. For `C[C@H]1C(=O)O[C@@H]2CCN3CC=C(COC(=O)[C@](C)(O)[C@]1(C)O)[C@H]23`, the outcome was inactive. Regarding `CN(N=O)C(N)=O`, the outcome was inactive. As to `OCCCCO`, the result was inactive. For `CCCCCCCCCCCCCCC(Br)C(=O)O` (stereo unspecified), the compound was called inactive. `OC[P+](CO)(CO)CO`: the result was inactive. Turning to `CCC(C)(C#N)N=NC(C)(C#N)CC` (stereo unspecified), the outcome was inactive. Still for that read-out and setting: in the case of `CC(C)C(C)(N)C#N` (stereo unspecified) it was “inactive”; in that of `CCC[CH2][Sn]([CH2]CCC)([CH2]CCC)[CH2]CCC`, “inactive”.
